This is part of a sample that, as a whole, favours compounds with a hit. Of some 83,000 tested, about 20% had one in any assay.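 Note: values are percent growth. 100 is the growth of untreated cells, values between 100 and 0 indicate rising inhibition; between -100 and 0 indicates cell death.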 Activity calls are given as the source filed them. The calls were made as follows: active = growth percent below 10; inactive = the rest.
Experiments:
Assay in all cases: NCI-60 one-dose screen, 48 h (100 = growth as untreated, 0 = no growth, -100 = all killed)
Settings in all cases: 10 µM unless noted
NCI-H23 lung = tested on: NCI-H23 lung
NCI-H226 lung = tested on: NCI-H226 lung
NCI-H322M lung = tested on: NCI-H322M lung
HOP-62 NSCLC = tested on: HOP-62 NSCLC
NCI-H460 lung = tested on: NCI-H460 lung
HOP-92 NSCLC = tested on: HOP-92 NSCLC
A549/ATCC NSCLC = tested on: A549/ATCC NSCLC
786-0 renal = tested on: 786-0 renal
COLO 205 colon = tested on: COLO 205 colon

Measured: growth

COc1cc(/C=C/C(=O)C(C(=O)/C=C/c2ccc(OC(=O)CCNc3nnc(C)s3)c(OC)c2)C(=O)CCNc2nnc(C)s2)ccc1OC(=O)CCNc1nnc(C)s1
inactive: NCI-H23 lung 11.9% | NCI-H226 lung 24.5% | NCI-H322M lung 42.1% | HOP-62 NSCLC 27.6% | A549/ATCC NSCLC 34.3%
active: NCI-H460 lung -29% | HOP-92 NSCLC -16.4% | 786-0 renal -38% | COLO 205 colon -26.3%

c1ccc(COc2ccc(Nc3ncnc4c3cnn4-c3ccccc3)cc2)cc1
inactive: NCI-H23 lung 109% | NCI-H226 lung 103% | NCI-H322M lung 84.1% | HOP-62 NSCLC 104% | NCI-H460 lung 93.7% | HOP-92 NSCLC 98.8% | A549/ATCC NSCLC 104% | 786-0 renal 100% | COLO 205 colon 107%

NS(=O)(=O)c1ccc(N2CC(c3nc4ccccc4[nH]3)CC2=O)cc1 (configuration not stated)
inactive: NCI-H23 lung 90.3% | NCI-H226 lung 97.1% | NCI-H322M lung 88.9% | HOP-62 NSCLC 85.4% | NCI-H460 lung 100% | HOP-92 NSCLC 100% | A549/ATCC NSCLC 99.5% | 786-0 renal 102% | COLO 205 colon 101%

CC1=C([Se]CC(OC(=O)[C@@H](CSSC(C)(C)C)NC(=O)C(C)(C)C)C(=O)NCCCCCC(=O)OCc2ccccc2)C(=O)c2ccccc2C1=O (some centres not stated)
inactive: COLO 205 colon 40.4%
active: NCI-H23 lung -30.2% | NCI-H226 lung 3.19% | NCI-H322M lung -22.6% | HOP-62 NSCLC -95% | NCI-H460 lung 1.81% | HOP-92 NSCLC -35.9% | A549/ATCC NSCLC 1.31% | 786-0 renal -55.6%

O=C(Nc1ccccc1S)c1ccccc1
inactive: NCI-H23 lung 93.3% | NCI-H226 lung 103% | NCI-H322M lung 103% | HOP-62 NSCLC 120% | NCI-H460 lung 98.7% | HOP-92 NSCLC 109% | A549/ATCC NSCLC 93.8% | 786-0 renal 109% | COLO 205 colon 119%

CN(C)CCC(=O)Nc1ccc(-n2cc(-c3cccc(NC(=S)Nc4cccc(-c5cn(-c6ccc(NC(=O)CCN(C)C)cc6)nn5)c4)c3)nn2)cc1
inactive: NCI-H23 lung 89.1% | NCI-H226 lung 135% | NCI-H322M lung 92.4% | HOP-62 NSCLC 105% | NCI-H460 lung 95.6% | HOP-92 NSCLC 101% | A549/ATCC NSCLC 88.6% | 786-0 renal 101% | COLO 205 colon 99.4%

O=C(Nc1cccc(-n2cc(-c3ccncc3)c(-c3cc(O)cc(Cl)c3)n2)c1)Nc1ccc(Cl)c(Cl)c1
active: NCI-H23 lung -20.5% | HOP-62 NSCLC -44.2% | NCI-H460 lung 0.213% | HOP-92 NSCLC -30.5% | A549/ATCC NSCLC 3.96% | 786-0 renal -72.1%
inactive: NCI-H226 lung 14.5% | NCI-H322M lung 19.5% | COLO 205 colon 22.4%

Cc1ccc(N/N=C(/C(=O)c2ccc(Cl)cc2)c2nc(C)cc(=O)[nH]2)cc1
inactive: NCI-H23 lung 111% | NCI-H226 lung 107% | NCI-H322M lung 106% | HOP-62 NSCLC 94.2% | NCI-H460 lung 105% | HOP-92 NSCLC 91% | A549/ATCC NSCLC 100% | 786-0 renal 82.9% | COLO 205 colon 116%

N#CC1c2ccccc2C=CN1C(=O)N(c1ccccc1)c1ccccc1 (configuration not stated)
active: COLO 205 colon -41.6%
inactive: NCI-H23 lung 66.6% | NCI-H226 lung 95.9% | NCI-H322M lung 103% | HOP-62 NSCLC 101% | NCI-H460 lung 101% | HOP-92 NSCLC 45.6% | A549/ATCC NSCLC 91.4% | 786-0 renal 95.5%

Nc1nc(Nc2ccccc2SSc2ccccc2Nc2nc(N)nc(C(Cl)(Cl)Cl)n2)nc(C(Cl)(Cl)Cl)n1
inactive: NCI-H23 lung 54% | NCI-H226 lung 64.6% | NCI-H322M lung 75.3% | NCI-H460 lung 69.6% | HOP-92 NSCLC 131% | 786-0 renal 70% | COLO 205 colon 114%
active: HOP-62 NSCLC -34% | A549/ATCC NSCLC -42.5%

COc1ccc([N+](=O)[O-])c(S(=O)(=O)c2ccc(Cl)cc2)n1
inactive: NCI-H23 lung 81.9% | NCI-H226 lung 91.2% | NCI-H322M lung 106% | HOP-62 NSCLC 95.2% | NCI-H460 lung 98.1% | HOP-92 NSCLC 63.1% | A549/ATCC NSCLC 99.2% | 786-0 renal 70.1% | COLO 205 colon 25.2%

N#Cc1c(-c2ccccc2)cc(-c2ccccc2)n(CCCC(=O)O)c1=O
inactive: NCI-H23 lung 91.3% | NCI-H226 lung 101% | NCI-H322M lung 95.3% | HOP-62 NSCLC 85.1% | NCI-H460 lung 103% | HOP-92 NSCLC 119% | A549/ATCC NSCLC 92% | 786-0 renal 99.6% | COLO 205 colon 109%

CCCCCCCSc1ncnc2[nH]ncc12
inactive: NCI-H23 lung 93.9% | NCI-H226 lung 77.4% | NCI-H322M lung 93.9% | HOP-62 NSCLC 95.7% | NCI-H460 lung 103% | A549/ATCC NSCLC 101% | 786-0 renal 76.3% | COLO 205 colon 93.9%
active: HOP-92 NSCLC -2.1%

COc1ccc(-c2ccc(O)c(C(=O)/C=C/c3cc(OC)c(OC)c(OC)c3)c2)cc1
inactive: NCI-H23 lung 72.7% | NCI-H226 lung 99.1% | NCI-H322M lung 81.8% | HOP-62 NSCLC 103% | NCI-H460 lung 79.9% | HOP-92 NSCLC 56% | A549/ATCC NSCLC 80.5% | 786-0 renal 99.4% | COLO 205 colon 83.7%

CCCCOP(=O)(OCCCC)C(C(=O)OCC)C(CC(=O)OCC)C(=O)OCC (configuration not stated)
inactive: NCI-H23 lung 134% | NCI-H226 lung 99.1% | NCI-H322M lung 107% | HOP-62 NSCLC 104% | NCI-H460 lung 109% | HOP-92 NSCLC 48.4% | A549/ATCC NSCLC 103% | 786-0 renal 106% | COLO 205 colon 107%

CC(=O)N1N=C(c2ccc3c(c2)OCO3)CC1c1c(C)nn(-c2ccccc2)c1N(C)Cc1ccccc1 (configuration not stated)
inactive: NCI-H23 lung 86.9% | NCI-H226 lung 76.3% | NCI-H322M lung 89.6% | HOP-62 NSCLC 77.1% | NCI-H460 lung 79.1% | HOP-92 NSCLC 46.1% | A549/ATCC NSCLC 50.6% | 786-0 renal 85.5% | COLO 205 colon 79.3%

NS(=O)(=O)c1ccc(-n2ncc3c(SCc4ccccc4)ncnc32)cc1
inactive: NCI-H23 lung 100% | NCI-H226 lung 99.8% | NCI-H322M lung 87.7% | HOP-62 NSCLC 66.9% | NCI-H460 lung 105% | HOP-92 NSCLC 43% | A549/ATCC NSCLC 80.8% | 786-0 renal 85.1% | COLO 205 colon 110%

O=C(CNC(=O)c1cccc2ccccc12)Nc1ccccc1Oc1ccc(O)cc1
active: COLO 205 colon 5.7% [5 µM]
inactive: NCI-H23 lung 37.2% [5 µM] | NCI-H226 lung 62.7% [5 µM] | NCI-H322M lung 41.3% [5 µM] | HOP-62 NSCLC 35.7% [5 µM] | NCI-H460 lung 14.5% [5 µM] | HOP-92 NSCLC 77.5% [5 µM] | A549/ATCC NSCLC 27.4% [5 µM] | 786-0 renal 29.3% [5 µM]

Nc1c(C(=O)Nc2cccc(Cl)c2)sc2nc3c(cc12)C(O)CCC3 (configuration not stated)
active: COLO 205 colon 5.9%
inactive: NCI-H23 lung 29.8% | NCI-H226 lung 62.3% | NCI-H322M lung 62.3% | HOP-62 NSCLC 46.8% | NCI-H460 lung 11.2% | HOP-92 NSCLC 13.6% | A549/ATCC NSCLC 24.7% | 786-0 renal 53.3%

Cc1sc2nc(NCCc3cccs3)[nH]c(=O)c2c1C
inactive: NCI-H23 lung 98.5% | NCI-H226 lung 83.2% | NCI-H322M lung 104% | HOP-62 NSCLC 68.4% | NCI-H460 lung 95.7% | HOP-92 NSCLC 93.3% | A549/ATCC NSCLC 58.7% | 786-0 renal 81.6% | COLO 205 colon 91%

Cc1sc2nc(NCc3ccccc3)[nH]c(=O)c2c1C
inactive: NCI-H23 lung 75.2% | NCI-H226 lung 82.1% | NCI-H322M lung 91.3% | HOP-62 NSCLC 39.2% | NCI-H460 lung 26.6% | HOP-92 NSCLC 69.4% | A549/ATCC NSCLC 33.6% | 786-0 renal 67.2% | COLO 205 colon 34.7%

COC(=O)[C@H]1[C@H]2C[C@@H]3c4[nH]c5cc(OC)ccc5c4CCN3C[C@H]2C[C@@H](OC(=O)/C=C/c2cc(OC)c(OC)c(OC)c2)[C@@H]1OC
inactive: NCI-H23 lung 93.5% | NCI-H226 lung 101% | NCI-H322M lung 88.6% | HOP-62 NSCLC 61.6% | NCI-H460 lung 48.6% | HOP-92 NSCLC 60.5% | A549/ATCC NSCLC 74.2% | 786-0 renal 58.9% | COLO 205 colon 67.6%

O=C1C2C(C(=O)N1CC[Se][Se]CCN1C(=O)C3C(C1=O)[C@H]1C=C[C@@H]3C1)[C@H]1C=C[C@@H]2C1 (some centres not stated)
active: NCI-H23 lung -9.33% | NCI-H226 lung -46.9% | NCI-H322M lung 2.77% | HOP-62 NSCLC -80.1% | NCI-H460 lung -14.9% | HOP-92 NSCLC -74.4% | A549/ATCC NSCLC -28.4% | 786-0 renal -84% | COLO 205 colon -86.6%

COc1cc(/C=C\C(C)=N\Nc2ccccc2)ccc1O
inactive: NCI-H23 lung 91.2% | NCI-H226 lung 109% | NCI-H322M lung 128% | HOP-62 NSCLC 67.5% | NCI-H460 lung 111% | HOP-92 NSCLC 100% | A549/ATCC NSCLC 80.7% | 786-0 renal 97.4% | COLO 205 colon 111%

O=C(NCCNC(=O)Oc1cccc2ccccc12)Oc1cccc2ccccc12
inactive: NCI-H23 lung 91.2% | NCI-H226 lung 79% | NCI-H322M lung 99.1% | HOP-62 NSCLC 84.7% | NCI-H460 lung 106% | HOP-92 NSCLC 79.8% | A549/ATCC NSCLC 93.4% | 786-0 renal 106% | COLO 205 colon 94.7%

CCOC(=O)c1sc(NC(=O)COc2cccc(/C=C3\Cc4ccc(Cl)cc4C3=O)c2)nc1C
inactive: NCI-H23 lung 93.1% | NCI-H226 lung 95.4% | NCI-H322M lung 130% | HOP-62 NSCLC 107% | NCI-H460 lung 103% | HOP-92 NSCLC 96.7% | A549/ATCC NSCLC 107% | 786-0 renal 99.5% | COLO 205 colon 116%

COc1ccc(C2CC(c3ccc4c(c3)OCO4)=NN2C=O)cc1 (configuration not stated)
inactive: NCI-H23 lung 100% | NCI-H226 lung 87.6% | NCI-H322M lung 107% | HOP-62 NSCLC 102% | NCI-H460 lung 102% | HOP-92 NSCLC 89.2% | A549/ATCC NSCLC 95.8% | 786-0 renal 89.5% | COLO 205 colon 115%

CCn1cnc(C[C@H](NC(=O)[C@H](CCCCNC(=O)Nc2cc(C(F)(F)F)cc(C(F)(F)F)c2)NC(=O)Nc2cc(C(F)(F)F)cc(C(F)(F)F)c2)C(=O)OC)c1
active: NCI-H23 lung -65.8% [100 µM] | NCI-H226 lung 2.9% [100 µM] | NCI-H322M lung 5.23% [100 µM] | HOP-62 NSCLC -75.3% [100 µM] | NCI-H460 lung -41.1% [100 µM] | HOP-92 NSCLC -45.4% [100 µM] | A549/ATCC NSCLC -75.3% [100 µM] | 786-0 renal -54.3% [100 µM] | COLO 205 colon -100% [100 µM]

Source: PubChem BioAssay (NCI)
